Drawing on PubChem BioAssay (NCATS), this text covers Potency and viability, % of control for 16 compounds.

Results filed as inconclusive are left out. Values without a mark were called inactive. The source made the active and inactive calls. Calls come from the whole dose curve; as a rule, active = well fitted cell-killing curve with a large enough effect; inconclusive = small, poorly fitted or top-dose-only effect, or effect the other way; inactive = no such curve, though single readings can be large or run the other way.
Potency is the fitted concentration of half-maximal effect.

The nature of this assay: Viability qHTS for spleen associated tyrosine kinase inhibitor (SYKi) drug resistant MV4-11 cells (AID 1963824). Note: nearly all actives have a fitted effect of over 35% in size. As to conditions: SYKi-resistant MV4-11 viability, CellTiter-Glo, 72 h; series mostly up to 45 µM. In outline: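 SYK-inhibitor-resistant MV4-11 AML cells were seeded at 500 per well onto compound and cultured 72 hours (37 °C, 5% CO2). CellTiter-Glo was then added, and after 10 min at room temperature, luminescence gave viability.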
For the compound `CNCCC(c1cccs1)c1ccc(O)c2ccccc12` (stereo unspecified), the Potency was 14.6 µM (active). As to `CC(=O)O[C@@H]1C=C2[C@H](CC[C@@]3(C)[C@@]2(O)CC[C@H]2Cc4c([nH]c5ccccc45)[C@@]23C)O[C@@H]1C(C)(C)O`, the Potency is 8.93 µM (active). On the same count and under the same terms, the result for `CC1=CC(=O)C(C(C)C)=C/C1=N/OC(=O)c1ccccc1C` reads 4.61 µM (active); that for `C/C=C(\C)C(=O)OC1C(C)C2(O)C(C=C(CO)CC3(O)C(=O)C(C)=CC32)C2C(C)(C)C12OC(C)=O` (stereo unspecified), 0.112 µM (active). As for `C[C@@H]1O[C@@H](O[C@H]2[C@H](O)[C@@H](C(=O)O)O[C@@H](O[C@H]3CC[C@@]4(C)C(CC[C@]5(C)C4CC=C4C6CC(C)(C)CC[C@]6(C(=O)O)CC[C@]45C)C3(C)C)[C@@H]2O[C@@H]2OC[C@@H](O)[C@H](O)[C@H]2O)[C@H](O)[C@H](O)[C@H]1O` (stereo partly specified), the viability, % of control was 92.4% [at 9.25 µM]. Consider `O=c1cc(-c2ccccc2)oc2ccc(O)cc12`, for which the Potency is 14.6 µM (active). The same measure, in the same setting: the same measure for `COC(=O)N1CCC(n2ncc3c(N4CCOCC4)nc(-c4ccc(NC(=O)Nc5ccc(CO)cc5)cc4)nc32)CC1`: 0.0184 µM (active); for `Cc1occc(=O)c1O[C@@H]1O[C@H](CO[C@@H]2OC[C@](O)(CO)[C@H]2O)[C@@H](O)[C@H](O)[C@H]1O`: “inactive”; for `C=CC(=O)Nc1cccc(Nc2nc(Nc3ccccc3)ncc2C)c1`: 0.651 µM (active). With `CC1OC(=O)C[C@@H]2C(C(=O)O)=CO[C@@H](O[C@H]3O[C@H](CO)[C@@H](O)[C@H](O)[C@H]3O)[C@H]12` (stereo partly specified), the Potency entry is “inactive”. Still for that read-out and setting: the same measure for `CCCSc1nc(NC2CC2c2ccc(F)c(F)c2)c2nnn(C3CC(OCCO)C(O)C3O)c2n1` (stereo unspecified): 20.6 µM (active); for `Cc1ccc(S(=O)(=O)NCc2ccc(C(=O)NCCN(Cc3ccccc3)C(C)C)cc2)cc1`: 14.6 µM (active); for `O=C1NC(=NCc2cccs2)S/C1=C/c1ccc2ncccc2c1`: 1.84 µM (active).

For `NC(=O)C1=CC2C3C=CC2C(OC3=O)O1` (stereo unspecified), the Potency is 26.6 µM (active). Regarding `COc1cc(NC(=O)Nc2cccc(CNC(=O)O[C@H]3CCOC3)c2)ccc1-c1cnco1`, the Potency was 0.82 µM (active).

For `N#Cc1ccc2ncnc(NCCc3ccccc3)c2c1`, the Potency was 4.11 µM (active).
